Assay results published in PubChem BioAssay (NCI).
Compounds without any hit were thinned out: in the full panel of roughly 83,000, 20% have a hit.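 Activity criterion: percent growth below 10, measured after cells in 96-well plates were exposed to a single compound concentration for 48 hours.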 Active and inactive are the calls of the source.

How the values were obtained:
Test in all cases: NCI-60 one-dose screen, 48 h (100 = growth as untreated, 0 = no growth, -100 = all killed)
[1] = test system: HCT-15 colon; details: 10 µM unless noted
[2] = test system: HT29 colon; details: 10 µM unless noted
[3] = test system: SNB-75 CNS; details: 10 µM unless noted
[4] = test system: SNB-19 CNS; details: 10 µM unless noted
[5] = test system: U251 CNS; details: 10 µM unless noted
[6] = test system: PC-3 prostate; details: 10 µM unless noted
[7] = test system: SK-MEL-5 melanoma; details: 10 µM unless noted
[8] = test system: UACC-62 melanoma; details: 10 µM unless noted
[9] = test system: LOX IMVI melanoma; details: 10 µM unless noted
[10] = test system: SK-MEL-28 melanoma; details: 10 µM unless noted
[11] = test system: EKVX NSCLC; details: 10 µM unless noted
[12] = test system: SN12C renal; details: 10 µM unless noted
[13] = test system: UO-31 renal; details: 10 µM unless noted
[14] = test system: TK-10 renal; details: 10 µM unless noted
[15] = test system: CAKI-1 renal; details: 10 µM unless noted
[16] = test system: A498 renal; details: 10 µM unless noted
[17] = test system: CCRF-CEM leukemia; details: 10 µM unless noted
[18] = test system: MOLT-4 leukemia; details: 10 µM unless noted
[19] = test system: ACHN renal; details: 10 µM unless noted
[20] = test system: SK-MEL-2 melanoma; details: 10 µM

Measured: growth

CN1CCN(CCCOc2cccc3nc(Nc4ccc(Cl)c(C(F)(F)F)c4)ccc23)CC1
active: [1] -49.6% | [2] -58.9% | [3] -3.73% | [5] -22.7% | [8] -29% | [9] -95% | [10] -45.2% | [14] -66.5% | [17] -24.7% | [18] -57.6%
inactive: [4] 20.8% | [6] 14.6% | [7] 41.5% | [11] 44.5% | [12] 28.3% | [13] 28.6% | [15] 48.9% | [16] 30.8%

Cn1ncc(Cl)c1-c1cc(C(=O)N[C@H](CN)Cc2cccc(F)c2)sc1Cl
inactive: [1] 16.9% | [11] 38.5% | [12] 29.5% | [19] 18.7% | [15] 11%
active: [2] 0.334% | [3] -46.2% | [4] 9.05% | [5] -45.2% | [6] 9.61% | [7] -96.1% | [8] -19.5% | [9] -51.9% | [13] -10.1% | [14] 8.77% | [16] -61.2% | [17] 6.1% | [18] -14.5%

O=C(Cc1ccccc1)Nc1nnc(NC2CCN(c3nnc(NC(=O)Cc4ccccc4)s3)CC2)s1
inactive: [1] 99.4% | [2] 94.4% | [3] 106% | [4] 107% | [5] 90.8% | [6] 87.1% | [7] 98.7% | [8] 89% | [9] 69.2% | [20] 122% | [11] 90.2% | [12] 86% | [13] 74.4% | [14] 110% | [19] 103% | [16] 43.8% | [17] 72.4% | [18] 91.3%

Cc1cn(-c2cc(NC(=O)c3ccc(C)c(Nc4nccc(-c5cnccn5)n4)c3)cc(C(F)(F)F)c2)cn1
inactive: [1] 82% | [2] 19.7% | [3] 88.2% | [4] 74.5% | [5] 39.8% | [6] 60.3% | [7] 57.9% | [8] 26.4% | [9] 63.3% | [10] 31.3% | [11] 107% | [12] 56.5% | [13] 62.9% | [14] 102% | [15] 97.6% | [16] 106% | [17] 60.5% | [18] 52.6%

Clc1nc(Cl)c2ncn(CC#CCn3cnc4c(Cl)nc(Cl)nc43)c2n1
inactive: [4] 12.2%
active: [1] -65.7% | [2] -44.2% | [3] 8.25% | [5] -75.8% | [6] -72.1% | [7] -66.9% | [8] -11.6% | [9] -83.4% | [10] -26.1% | [11] -39.3% | [12] 3.09% | [14] -31.5% | [19] -53.3% | [15] -96.5% | [17] -62.2% | [18] 1.03%

C=CC[n+]1c(/C=C2\Sc3ccccc3N2C)sc(-c2ccccc2)c1-c1ccccc1
inactive: [1] 26.2% | [3] 12% | [4] 26.8% | [5] 15.1% | [6] 17.9% | [8] 13.8% | [9] 10.9% | [11] 16.5% | [17] 23.2%
active: [2] 6.28% | [7] -97.8% | [20] -15.5% | [12] 8.01% | [13] 6.58% | [14] -6.28% | [19] 8.86% | [16] 7.29% | [18] -4.71%

Cc1cccc(Cl)c1NC(=O)c1cnc(Nc2cc(N3CCOCC3)cc(N3CCOCC3)c2)s1
active: [2] -10.2% | [3] -43.3% | [9] -71.8% | [13] -0.169% | [14] -65.2% | [19] -7.5% | [15] -37.8% | [16] -22.6%
inactive: [1] 22.2% | [4] 47.4% | [5] 54.6% | [6] 45.7% | [7] 65.1% | [8] 41.6% | [11] 33.1% | [12] 30% | [17] 63.2% | [18] 27.8%

CNC(=O)c1cc(Oc2ccc3nc(NC(=O)Nc4ccc(Cl)c(C(F)(F)F)c4)sc3c2)ccn1
inactive: [1] 23.5% | [4] 33.5% | [6] 12.4% | [7] 25.7% | [10] 34.7% | [12] 15.6% | [15] 53.4% | [16] 30% | [17] 27.8% | [18] 38%
active: [2] 3.52% | [3] -58.8% | [5] -9.69% | [8] 8.48% | [9] 1.46% | [11] 9.24% | [13] -7.14% | [14] -55.1%

COc1cc(NCCCN)c2ncccc2c1
inactive: [1] 100% | [2] 75.6% | [3] 87.5% | [4] 87.5% | [5] 83.2% | [6] 82.2% | [7] 81.5% | [8] 86.8% | [9] 61.8% | [11] 105% | [12] 84.7% | [13] 63.4% | [14] 84.8% | [19] 97.2% | [15] 97.2% | [16] 56.9% | [17] 92.5% | [18] 91.5%

COC(=O)[C@@H](OC)[C@@H]1Cc2cc3cc(OC4CC(OC5CC(O)C(O)C(C)O5)C(O)C(C)O4)c(C)c(O)c3c(O)c2C(=O)[C@H]1OC1CC(OC2CC(OC3CC(C)(O)C(O)C(C)O3)C(O)C(C)O2)C(O)C(C)O1 (some centres undefined)
active: [1] 7.16% | [2] 3.61% | [3] -79.3% | [4] 4.99% | [5] 2.62% | [6] -23.3% | [7] -69.5% | [8] -58.5% | [9] -24% | [10] -38% | [11] 9.91% | [12] 9.04% | [13] -9.9% | [16] -42.9% | [17] 2.91% | [18] -9.54%
inactive: [14] 13.7%

O=C1C=CC2(NN=C(c3ccccc3)N2c2ccccc2)c2cccc(O)c21 (centres undefined)
active: [7] -91.5% | [8] -50.4% | [9] -5.86% | [12] 7.23%
inactive: [1] 16.8% | [2] 44.3% | [3] 19.9% | [4] 32% | [5] 11.2% | [6] 36% | [11] 57.9% | [13] 22.1% | [14] 91.6% | [19] 55.2% | [15] 81.7% | [16] 103% | [17] 76.5% | [18] 71.7%

CS(=O)(=O)CCNCc1ccc(-c2ccc3ncnc(Nc4ccc(OCc5cccc(F)c5)c(Cl)c4)c3c2)o1
inactive: [11] 29.9% | [13] 19.6% | [19] 30.2% | [15] 40.1%
active: [1] -3.39% | [2] -59.1% | [3] -97.2% | [4] 3.57% | [5] -84.8% | [6] -20.6% | [7] -98.9% | [8] -52.4% | [9] -72.5% | [12] -17.9% | [14] 7.31% | [16] 7.48% | [17] 5.76% | [18] 4.21%

Nc1ncnc2c1ccn2-c1cccc(NC(=O)c2ccc(N3CCOCC3)c(C(F)(F)F)c2)c1
inactive: [1] 31.5% | [2] 38.2% | [3] 67.3% | [4] 95.7% | [5] 39.5% | [6] 35.6% | [7] 41.6% | [8] 43.4% | [9] 41.2% | [20] 37.7% | [11] 56% | [12] 47.8% | [13] 22% | [19] 30.9% | [15] 26.3% | [16] 63.3% | [17] 20.5% | [18] 47.8%

COC(=O)[C@H](Cc1ccc(O)cc1)NC(=O)[C@@H](OC)[C@@H]1Cc2cc3cc(OC4CC(OC5CC(O)C(O)C(C)O5)C(O)C(C)O4)c(C)c(O)c3c(O)c2C(=O)[C@H]1OC1CC(OC2CC(OC3CC(C)(O)C(O)C(C)O3)C(O)C(C)O2)C(O)C(C)O1 (some centres undefined)
inactive: [1] 47.5% | [6] 13.4% | [11] 21.5% | [12] 13.3% | [13] 18.1% | [14] 23.5% | [15] 69.5% | [17] 11.1%
active: [2] 3.68% | [3] -52.5% | [4] 8.72% | [5] 7.18% | [7] -53.3% | [8] -53.1% | [9] -31.2% | [10] -26.6% | [16] -63.2% | [18] -1.8%

C/C(=C(/c1ccc(Cl)cc1)c1ccc(OCCN2CCCC2)cc1)c1ccccc1
inactive: [3] 86.1% | [4] 80.7% | [5] 63.9% | [6] 64.5% | [7] 14.9% | [8] 48.9% | [9] 30.6% | [10] 62% | [11] 55.2% | [12] 80.8% | [13] 63% | [14] 87.7% | [15] 81.8% | [16] 77.6% | [17] 59.2% | [18] 68.7%
active: [1] 8.01% | [2] 4.46%

Cn1ccnc1C(=O)/C=C/c1ccc(CC(=O)Nc2ccc(S(F)(F)(F)(F)F)cc2)cc1
active: [1] 1.2% | [2] -36% | [3] 3.35% | [4] -39.9% | [5] -93.3% | [6] -32.7% | [8] -2.41% | [9] -78.7% | [11] -27.4% | [12] -11.8% | [13] -90.5% | [14] 5.88% | [19] -21.6% | [15] -31.4% | [17] 8.93% | [18] -10.5%
inactive: [7] 33.2% | [16] 13.5%

N#Cc1ccc(-n2nnc3ccccc32)cc1C#N
inactive: [1] 99.8% | [2] 108% | [3] 121% | [4] 112% | [5] 91.3% | [6] 101% | [7] 97.6% | [8] 94.5% | [9] 99.4% | [11] 79.2% | [12] 101% | [13] 88.5% | [14] 134% | [19] 103% | [15] 85.4% | [16] 72.8% | [17] 93.1% | [18] 93.3%
